Test results from PubChem BioAssay (NCATS).
Activity calls are given as the source filed them. Calls come from the whole dose curve; as a rule, active = well fitted curve in the direction sought with a large enough effect; inconclusive = small, poorly fitted or top-dose-only effect, or effect the other way, or another doubt; inactive = no such curve, though single readings can be large or run the other way.

target: Beta-2 adrenergic receptor (Homo sapiens) (UniProt P07550); assay: qHTS validation assay of beta-arrestin-biased ligands of beta2-adrenergic receptor (AID 485366); conditions: cell-based beta-arrestin recruitment to ADRB2, qHTS; series mostly up to 46.1 µM
Sequence (P07550 whole entry, looked up): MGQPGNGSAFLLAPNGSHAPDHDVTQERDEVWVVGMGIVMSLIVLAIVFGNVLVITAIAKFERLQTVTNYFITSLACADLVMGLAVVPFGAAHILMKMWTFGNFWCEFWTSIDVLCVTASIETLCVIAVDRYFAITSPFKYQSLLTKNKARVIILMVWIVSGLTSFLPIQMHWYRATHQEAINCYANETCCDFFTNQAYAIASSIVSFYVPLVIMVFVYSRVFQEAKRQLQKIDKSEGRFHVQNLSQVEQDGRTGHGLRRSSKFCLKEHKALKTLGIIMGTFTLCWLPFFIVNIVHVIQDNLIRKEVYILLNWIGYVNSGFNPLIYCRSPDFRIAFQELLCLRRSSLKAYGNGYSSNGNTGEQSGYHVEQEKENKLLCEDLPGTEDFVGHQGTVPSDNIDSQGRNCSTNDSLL
Description: NIH Molecular Libraries Probe Production Network [MLPCN]
NIH Chemical Genomics Center [NCGC]
PI: Bryan Roth and Bob Lefkowitz
The concept of biased agonism is an emerging concept of molecular pharmacology which proposes that seven transmembrane receptors (7TMRs) or G protein-coupled receptors (GPCRs), exist in multiple signaling conformations and complexes and that ligands (either agonists or antagonists) can induce signaling biased responses for distinct signal transduction cascades.
Furthermore, accumulating evidence over the last decade has drawn attention to a novel function of beta-arrestins as signal transducers that scaffold various signaling molecules upon activation of 7TMRs. […] This beta-arrestin-biased signaling presumably leads to distinct physiological outcomes from those by G protein activation.
Additionally, the active receptor conformations which […] on this beta-arrestin signaling are likely different from those activating G protein signaling
The goal of this screening project will be to discover and optimize novel beta-arrestin-biased ligands for beta2-AR signaling. A luminescent cell-based assay for beta2-AR-mediated agonism, known as the Tango assay, has been validated in which ligand binding of a recombinant beta2-AR and subsequent recruitment of a recombinant beta-arrestin lead to the release of the transcriptional activator tTA, which upregulates transcription of a tTA-responsive luciferase gene. […] Compounds were screened as a concentration-titration series that ranged from 46 microM to 0.6 nM.
NCGC Assay Protocol Summary:
Tango cells were dispensed into white, solid, tissue-culture-treated 1536-well plates at 1500 cells/well in DMEM, containing 1% fetal bovine serum (FBS). Then, 23 nL of compounds or DMSO were delivered to each well using a pin tool. Plates were incubated at 37 degrees C, 5% CO2 for 18 hr. Then 2.5 uL luminescent substrate mix (in-house prepared: 150 mM Tris-Cl, pH 7.6, 3 mM MgCl2, 1% Triton X-100, 5 mM DTT, 0.5 mM CoA, 0.15 mM ATP, 0.44 mM D-luciferin, final concentrations) was added to each well. Plates were then incubated for 15 minutes at room temperature, and subsequently measured on a ViewLux plate reader for luminescent signal using a clear filter with a 10 second exposure and 2x binning. The %Activity was determined from the corrected luminescence values.
Concentration-response curves were fitted to the signals arising from the resulting luminescence. The concentration-effect curves were then classified based on curve quality (r2), response magnitude and degree of measured activity, and compounds were subsequently categorized based on their curve class.
Keywords: biased agonism, beta2-AR, beta-arrestin, GPCR, 7TMR, Tango, luminescence, MLSMR, MLPCN, NIH Roadmap, qHTS, NCGC

SMILES | outcome
CN1C2CCCC1CC(NC(=O)c1nn(C)c3ccccc13)C2 (stereo not drawn) | inactive
N#C/C(=C\c1ccc(O)c(O)c1)C(=O)Nc1ccccc1 | inactive
N.N.O=C(O)C1(C(=O)O)CCC1.[Pt+2] | inactive
Cc1cccc(/C=C/c2ccccc2)n1 | inactive
CCc1ccc(/C=C2/SC(=S)NC2=O)cc1 | inactive
C[C@H](Cc1ccccc1)Nc1ncnc2c1ncn2[C@@H]1O[C@H](CO)[C@@H](O)[C@H]1O | inactive
O=Nc1c(-c2c(O)[nH]c3ccccc23)[nH]c2ccccc12 | inactive
S=C(Nc1ccccc1)Nc1nccs1 | inactive
Nc1c(S(=O)(=O)O)cc(Nc2ccc(Nc3nc(Cl)nc(Nc4ccc(S(=O)(=O)O)cc4)n3)c(S(=O)(=O)O)c2)c2c1C(=O)c1ccccc1C2=O | inactive
C1CCC(N=C(NC23CC4CC(CC(C4)C2)C3)N2CCOCC2)CC1 | inactive
Oc1cc2c(c(Cl)c1O)CCNCC2c1ccccc1 (stereo not drawn) | inactive
CC[N+](CC)(CC)CC | inactive
O=C1c2ccccc2C(=O)c2c(NCCc3ccc(O)cc3)ccc(NCCc3ccc(O)cc3)c21 | inactive
